Read-out in assay [1]: Interleukin-6 (IL6), IL6 (gene 3569)
Nature of the assay: BSK_CASM3C_IL6: BioMAP Diversity Plus: CASM3C Assay for Interleukin-6 (IL6) Biomarker Activity for (AID 2283040). The note with it: primary human coronary artery smooth muscle cells; actives raise or lower the signal.

Read-out in assay [2]: Tissue plasminogen activator (tPA), PLAT (gene 5327)
Kind of assay: BSK_BE3C_tPA: BioMAP Diversity Plus: BE3C Assay for Tissue plasminogen activator (tPA) Biomarker Activity (AID 2283041).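 Also: tPA level quantified by ELISA one day after compound addition.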 Particulars: primary human bronchial epithelial cells; actives raise or lower the signal. The essentials:
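Human primary bronchial epithelial cells were dosed with chemical and tPA biomarker levels measured by ELISA 24 hours later. Activity was fitted bidirectionally against DMSO as negative control and baseline.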

Read-out in assay [3]: Interleukin-8 (IL8), CXCL8 (gene 3576)
Nature of the assay: BSK_CASM3C_IL8: BioMAP Diversity Plus: CASM3C Assay for Interleukin-8 (IL8) Biomarker Activity (AID 2283042).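 Also: IL-8 protein level quantified by ELISA.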 Particulars: primary human coronary artery smooth muscle cells; actives raise or lower the signal.

Read-out in assay [4]: Human Leukocyte Antigen - DR isotype (HLADR), HLA-DRA (gene 3122)
Nature of the assay: BSK_CASM3C_HLADR: BioMAP Diversity Plus: CASM3C Assay for Human Leukocyte Antigen - DR isotype (HLADR) Biomarker Activity (AID 2283043).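 Also: cell-surface HLA-DR protein level quantified by ELISA.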 The note with it: primary human coronary artery smooth muscle cells; actives raise or lower the signal.

Read-out in assay [5]: Macrophage colony-stimulating factor (MCSF), CSF1 (gene 1435)
Nature of the assay: BSK_CASM3C_MCSF: BioMAP Diversity Plus: CASM3C Assay for Macrophage colony-stimulating factor (MCSF) Biomarker Activity (AID 2283044).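 Also: M-CSF protein amount quantified by ELISA after 24 h exposure.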 Particulars: primary human coronary artery smooth muscle cells; actives raise or lower the signal.

Read-out in assay [6]: Low-density lipoprotein receptor (LDLR), LDLR (gene 3949)
Kind of assay: BSK_CASM3C_LDLR: BioMAP Diversity Plus: CASM3C Assay for Low-density lipoprotein receptor (LDLR) Biomarker Activity (AID 2283045).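 Also: LDLR protein level on the cell surface quantified by ELISA.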 Particulars: primary human coronary artery smooth muscle cells; actives raise or lower the signal.

Read-out in assay [7]: Monocyte Chemoattractant Protein-1 (MCP1), CCL2 (gene 6347)
Kind of assay: BSK_CASM3C_MCP1: BioMAP Diversity Plus: CASM3C Assay for Monocyte Chemoattractant Protein-1 (MCP1) Biomarker Activity (AID 2283046).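 Also: MCP-1 level quantified by ELISA 24 h after dosing.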 The note with it: primary human coronary artery smooth muscle cells; actives raise or lower the signal.

Assay [8] can be described thus: BSK_CASM3C_Proliferation: Cell Proliferation Assessment in the BioMAP Diversity Plus: CASM3C Assay (AID 2283047).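 Also: sulforhodamine B total protein stain as relative cell number at 560 nm; sub-confluent cells exposed 48 h before staining; fitted both ways against DMSO so gain or loss of cell number.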 Particulars: primary human coronary artery smooth muscle cells.
Read-out in assay [9]: Monokine induced gamma interferon (MIG), CXCL9 (gene 4283)
Nature of the assay: BSK_CASM3C_MIG: BioMAP Diversity Plus: CASM3C Assay for Monokine induced gamma interferon (MIG) Biomarker Activity (AID 2283048).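 Also: MIG protein level measured by ELISA.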 Particulars: primary human coronary artery smooth muscle cells; actives raise or lower the signal.

Read-out in assay [10]: serum amyloid A (SAA), SAA1 (gene 6288)
Nature of the assay: BSK_CASM3C_SAA: BioMAP Diversity Plus: CASM3C Assay for serum amyloid A (SAA) Biomarker Activity (AID 2283049).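 Also: SAA protein level quantified by ELISA.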 The note with it: primary human coronary artery smooth muscle cells; actives raise or lower the signal.

A short description of assay [11]: BSK_CASM3C_SRB: Viability Assessment in the BioMAP Diversity Plus: CASM3C Assay (AID 2283050).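 Also: total protein by SRB staining as cytotoxicity measure in parallel cultures.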 The note with it: primary human coronary artery smooth muscle cells.
Read-out in assay [12]: Thrombomodulin, THBD (gene 7056)
Nature of the assay: BSK_CASM3C_Thrombomodulin: BioMAP Diversity Plus: CASM3C Assay for Thrombomodulin Biomarker Activity (AID 2283051).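 Also: thrombomodulin protein level measured by ELISA 24 h after dosing.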 The note with it: primary human coronary artery smooth muscle cells; actives raise or lower the signal.

Read-out in assay [13]: Tissue Factor, F3 (gene 2152)
Kind of assay: BSK_CASM3C_TissueFactor: BioMAP Diversity Plus: CASM3C Assay for Tissue Factor Biomarker Activity (AID 2283052).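 Also: cell surface tissue factor protein level read by ELISA.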 Particulars: primary human coronary artery smooth muscle cells; actives raise or lower the signal.

Read-out in assay [14]: Interferon-gamma inducible Protein 10 (IP10), CXCL10 (gene 3627)
Kind of assay: BSK_hDFCGF_IP10: BioMAP Diversity Plus: hDFCGF Assay for Interferon-gamma inducible Protein 10 (IP10) Biomarker Activity (AID 2283053). Particulars: primary human foreskin fibroblasts; actives raise or lower the signal. The essentials:
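Human foreskin fibroblast primary cells (hDFCGF system) were dosed with chemical and assayed at 24 h; IP-10 measured by ELISA. Activity fitted bidirectionally relative to DMSO negative control as baseline.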

Read-out in assay [15]: Urokinase-type plasminogen activator receptor (uPAR), PLAUR (gene 5329)
Nature of the assay: BSK_CASM3C_uPAR: BioMAP Diversity Plus: CASM3C Assay for Urokinase-type plasminogen activator receptor (uPAR) Biomarker Activity (AID 2283054).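 Also: cell-surface uPAR protein level quantified by ELISA.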 The note with it: primary human coronary artery smooth muscle cells; actives raise or lower the signal.

Read-out in assay [16]: Vascular cell adhesion molecule 1 (VCAM1), VCAM1 (gene 7412)
Nature of the assay: BSK_CASM3C_VCAM1: BioMAP Diversity Plus: CASM3C Assay for Vascular cell adhesion molecule 1 (VCAM1) Biomarker Activity (AID 2283055).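 Also: VCAM-1 protein level quantified by ELISA on the cells.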 The note with it: primary human coronary artery smooth muscle cells; actives raise or lower the signal.

Read-out in assay [17]: Collagen III, COL3A1 (gene 1281)
Kind of assay: BSK_hDFCGF_CollagenIII: BioMAP Diversity Plus: hDFCGF Assay for Collagen III Biomarker Activity (AID 2283056). Particulars: primary human foreskin fibroblasts; actives raise or lower the signal. The essentials: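 Response relative to DMSO, fitted in both directions, reflects ELISA-measured collagen III in human primary skin fibroblasts 24 h after compound addition.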

Read-out in assay [18]: Epidermal growth factor receptor (EGFR), EGFR (gene 1956)
Kind of assay: BSK_hDFCGF_EGFR: BioMAP Diversity Plus: hDFCGF Assay for Epidermal growth factor receptor (EGFR) Biomarker Activity (AID 2283057). Particulars: primary human foreskin fibroblasts; actives raise or lower the signal. An outline of the steps: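 Primary human foreskin fibroblasts were exposed to compound for 24 h, after which cell-surface EGFR was quantified by ELISA. Activity was fitted bidirectionally against the DMSO negative control as baseline.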

Read-out in assay [19]: Interleukin-8 (IL8), CXCL8 (gene 3576)
Kind of assay: BSK_hDFCGF_IL8: BioMAP Diversity Plus: hDFCGF Assay for Interleukin-8 (IL8) Biomarker Activity (AID 2283058). The note with it: primary human foreskin fibroblasts; actives raise or lower the signal. The essentials: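 Fibroblast monolayers (human foreskin, hDFCGF) received test chemical for 24 h before ELISA detection of IL-8; either increases or decreases relative to DMSO count as activity.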

Assay [20] can be described thus: BSK_hDFCGF_Proliferation: Cell Proliferation Assessment in the BioMAP Diversity Plus: hDFCGF Assay (AID 2283059).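 Also: curves fitted for both rise and fall of signal versus DMSO baseline.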 Particulars: primary human foreskin fibroblasts. An outline of the steps:
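Steps: dose primary human dermal fibroblasts (foreskin); […] fix in 10% TCA; stain with 0.1% SRB; read 560 nm; fit gain or loss of signal against DMSO.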

Structures are written as SMILES. The source made the active and inactive calls. The calls were made as follows: active = hit-call score of the fitted dose curve at least 0.9, where 1 is the maximum; inactive = score below 0.9.

Regarding `CCOP(=S)(OCC)OC(Cl)C(Cl)(Cl)Cl` (stereo not given), the AC50 in [1] is 20 µM (active); in [8] it was 37 µM (active); in assay [12], 11.4 µM (active); in assay [14], 26.3 µM (active); in assay [17], 11.1 µM (active). For the same molecule, the result in [2], in assay [3], in [4], in assay [5], in assay [6] and in assay [7] was inactive. In addition, the outcome in [9], in assay [10], in assay [11], in [13], in assay [15] and in assay [16] was inactive. Further, the outcome in assay [18] and in [19] was inactive.
For `CC(C)N(C(=O)SCC(Cl)=C(Cl)Cl)C(C)C`, the outcome in [1], in assay [2], in assay [3], in [4], in assay [6] and in assay [7] was inactive. Further, the result in assay [9], in [10], in [13], in [15] and in [16] was inactive. The AC50 is 34.4 µM (active) in assay [5]; 37.1 µM (active) in assay [8]; 32.4 µM (active) in assay [11]; 20 µM (active) in assay [12]; 34 µM (active) in [14]; 30.5 µM (active) in assay [17]. The AC50 was 28.4 µM (active) in assay [18] and 33.6 µM (active) in assay [19].
Turning to `C=C(C)[C@H]1Cc2c(ccc3c2O[C@@H]2COc4cc(OC)c(OC)cc4[C@@H]2C3=O)O1`, the result in [1], in assay [2], in assay [3], in assay [4], in [5] and in assay [6] was inactive. Moreover, the result in assay [7], in assay [9], in assay [10], in [11], in assay [13] and in [14] was inactive. Moreover, the result in assay [15], in [16], in [17] and in assay [19] was inactive. In addition, the AC50 in [8] was 3.97 µM (active); in [12], 0.164 µM (active); in assay [18] it was 0.771 µM (active).
On to `Cc1cc(C2CC2)nc(Nc2ccccc2)n1`, for which the result in [1], in [2], in assay [3], in assay [4], in assay [5] and in assay [6] was inactive. The outcome in [7], in [9], in [10], in assay [11], in [13] and in assay [15] was inactive. Also, the result in assay [16], in assay [17], in assay [18] and in assay [19] was inactive. Moreover, the AC50 is 14.4 µM (active) in assay [8], 27.8 µM (active) in assay [12], 6.65 µM (active) in assay [14] and 15 µM (active) in [20].
For `O=c1ccc(=O)[nH][nH]1`, the result in assay [1], in assay [2], in assay [3], in assay [4], in assay [5] and in assay [6] was inactive. Moreover, the outcome in assay [7], in [8], in [9], in [10], in [11] and in assay [12] was inactive. For the same molecule, the result in [13], in assay [14], in assay [15], in assay [16], in assay [17] and in assay [18] was inactive. Moreover, the result in assay [19] was inactive.
For `COc1cccc(C(=O)NN(C(=O)c2cc(C)cc(C)c2)C(C)(C)C)c1C`, the outcome in [1], in assay [2], in [3], in assay [4], in [5] and in assay [6] was inactive. Further, the outcome in assay [7], in assay [8], in assay [9], in assay [10], in assay [11] and in assay [12] was inactive. The result in [13], in [14], in assay [15], in assay [16], in assay [17] and in assay [18] was inactive. Besides, the outcome in [19] was inactive.

The term AC50 denotes the concentration at which the activity in the assay is half-maximal.

These data come from PubChem BioAssay (EPA / NIEHS).
